# KKLEB cytotox – reduces viability of KKLEB cystic fibrosis airway cells; KKLEB CF airway cells viability, ATPlite luminescence, overnight; active compounds read low; cells stimulated with P. aeruginosa culture filtrate; actives 0.36% (n = 360,000); activity change (cytotoxicity), % at 5 µM;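 active = corrected activity change at or below -50% at 5 µM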
# EBV LMP1 NFkB – reduces LMP1-driven NF-kappaB luciferase signal; LMP1-induced NF-kappaB luciferase reporter cells, luminescence; actives 0.69% (n = 350,000); AID 504558; inhibition, % at 12.5 µM; in the data active = inhibition above about 41%;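 also: 0% = neutral control wells and 100% = reference inhibitor control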
# MITF TRPM1 inh – MITF TRPM1 promoter inhibition in SK-MEL-5 cells. SK-MEL-5 TRPM1 promoter luciferase, 24 h. inhibition, % at 12.5 µM. actives 0.83% (n = 330,000). AID 488899;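 active = mean inhibition across replicates of 60% or more, whatever share of single replicates reaches that level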
# CF NFkB inh – inhibitors of cystic fibrosis induced NF-kB; KKLEB NF-kB-GFP reporter, PAF-induced, GFP fluorescence overnight; inhibition, % at 5 µM; actives 0.86% (n = 360,000); AID 588850;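 active = at least 50% inhibition at 5 µM, scaled per plate between neutral and stimulator controls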;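 also: PAF is a Pseudomonas aeruginosa culture filtrate used as stimulus; plate controls were PAF-stimulated DMSO wells for no effect and unstimulated DMSO wells for full effect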
# Shn3 inh set2 – Schnurri-3 reporter inhibition in Clone20 osteoblasts; inhibition, % at 12.5 µM; Clone20 osteoblast Shn3 3'UTR firefly luciferase, 24 h; actives 0.52% (n = 360,000);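 active = mean inhibition of at least 75% with every replicate also reaching 75%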;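 also: 0% = median of neutral control wells and 100% = pilot-screen positive control compound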
# Peg3 prom inh – inhibitors of Peg3 promoter; AID 588405; inhibition, % at 20 µM; actives 1.7% (n = 360,000); HeLa PEG-Prom luciferase reporter, luminescence, overnight;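 active = inhibition of at least 50% at 20 µM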
# The depositor's hits bear a star; / = not tested or not shown. Only some compounds are listed: those with a hit (about 2.9% of all), similar ones and a draw of the others.
SMILES,KKLEB cytotox,EBV LMP1 NFkB,MITF TRPM1 inh,CF NFkB inh,Shn3 inh set2,Peg3 prom inh
CC(=O)OC1(C(C)=O)CCC2C3CC(C(F)(F)F)C4=CC(=O)CCC4(C)C3CCC21C (stereo not drawn),-5,-12,19,19,11,-29
Cc1cccc(C)c1Cn1c(C)c(C(=O)NCc2ccc([N+](=O)[O-])cc2)sc1=O,17,/,/,-10,33,15
CC(=O)NC(c1cccc(F)c1)c1nc(-c2cnc3ccccc3c2)cs1 (stereo not drawn),3,/,/,-20,-18,-85
Cc1ccc(OCC(=O)Nc2ccc(O)c(-c3nc4ccccc4o3)c2)cc1,-61*,3,42,70*,34,52*
O=C(Nc1cccc(O)c1)c1cccc(S(=O)(=O)Nc2cccc(O)c2)c1,5,49*,3,-18,-1,1
O=C(NCc1ccc(Cl)c(Cl)c1)c1cc(C2CCCCN2C(=O)c2cccs2)on1 (stereo not drawn),-5,/,/,4,18,4
CC(=O)N1CCc2c(sc(NC(=O)c3ccc([N+](=O)[O-])o3)c2C#N)C1,-64*,-16,95*,98*,13,109*
CC(=NNC(=S)N1CCCCC1)c1cccc(C)n1,26,69*,44,-35,76,-27
CCCCCc1cc(=O)oc2c(C(CCN3CCCC(C)C3)c3ccc4c(c3)OCO4)c(OC)cc(OC)c12 (stereo not drawn),-1,0,10,21,-28,98*
COC1OC(COC(=O)c2ccccc2)C(OC(=O)c2ccccc2)C1OC(=O)c1ccccc1 (stereo not drawn),-11,-6,12,-8,22,19
COc1ccc(Nc2ncnc3ccc(Br)cc23)cc1OC,-11,14,-16,48,11,7
O=C(NCc1nc(-c2ccc(C(F)(F)F)cc2)no1)Nc1ccc(OC(F)(F)F)cc1,-29,3,-8,33,3,74*
COc1ccc(NC(=O)CSc2nc3c(sc4ccccc43)c(=O)n2CCCN2CCCC2)cc1,-6,2,83*,-3,-5,69*
O=c1c2ccccc2nc2n1CCc1ccc(Br)cc1-2,8,/,/,-46,-2,-25
CC1(C(=O)NS(=O)(=O)C2CC2)CCCN(C(=O)c2cc3ccccc3s2)C1 (stereo not drawn),5,/,/,8,21,0
CN(C)C(=O)NC1c2ccccc2-c2ccccc21,-6,-1,13,1,-10,1
Cc1cnc(CNC(=O)c2csc([C@@H]3C[C@H](O)[C@@H](CO)O3)n2)cn1,-4,/,/,-7,-4,-8
OC(CNCC1CCCO1)Cn1c2ccc(Cl)cc2c2cc(Cl)ccc21 (stereo not drawn),-30,-36,-59,25,-16,106*
COc1ccc(OCC(=O)Nc2ccc3oc(-c4ccncc4)nc3c2)cc1,11,0,-2,-2,8,-35
O=[N+]([O-])c1ccc2oc(/C=C/c3ccc(O)cc3)nc2c1,-6,-33,/,-21,-23,-294
O=C(c1cn(Cc2ccccc2)nc1-c1cccnc1)N1CCN(Cc2ccccc2)CC1,4,-1,-11,-21,-11,98*
O=C1Nc2cc(C(=O)NCCN3CCCCCC3)ccc2S/C1=C\c1ccccc1,-4,0,96*,19,16,94*
O=C(N/N=C/c1c(O)ccc2ccccc12)c1cccc(C(F)(F)F)c1,-52*,26,71*,50,69,68*
CC(C)(C)NC(=O)CN(Cc1cccs1)C(=O)C1COc2ccccc2O1 (stereo not drawn),6,0,-8,8,-12,17
C[C@@H](NCCCn1ccc(NC(=O)OCc2ccccc2)nc1=O)c1cccc2ccccc12,-7,-1,-16,-9,-16,71*
O=C1c2cccc3c([N+](=O)[O-])ccc(c23)C(=O)N1c1ccc(Cl)cn1,-11,9,34,9,58,105*
CCCC1OC2CC3C4CCC5=CC(=O)C=CC5(C)C4C(O)CC3(C)C2(C(=O)O)O1 (stereo not drawn),32,10,-12,74*,8,1
CNS(=O)(=O)c1ccc(CNC[C@H]2O[C@@H](n3ccc(N)nc3=O)[C@H](O)[C@@H]2O)cc1,1,-3,/,20,-11,4
C#CCOCCOCCOCCNc1nc(N2CCN(C(=O)CCCCCCCCCCNC(=O)[C@@H](CCC(=O)O)n3cc(CCCCCN)nn3)CC2)nc(N2CCN(C(=O)CCCCCCCCCCNC(=O)[C@H]([C@@H](C)CC)n3cc(CCCCCN)nn3)CC2)n1,19,5,-7,0,3,-40

# Compound activity as filed in PubChem BioAssay.
